Assay results: PubChem BioAssay (NCI)
About 79,000 compounds went through this panel and 15% of them were active in at least one assay; those are over-represented in the sample as a whole. The source made the active and inactive calls. No stated cut-off is given here; in the data, active means growth inhibition above about 70%; inactive means the rest.

Assays:
[1] = NCI Yeast Anticancer Drug Screen. Data for the mec2-1 strain (AID 157); conditions: S. cerevisiae mec2-1 strain, hits give high values
In short: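 Yeast mec2-1 mutant treated with compound. Readout: growth inhibition vs vehicle controls.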

[2] = NCI Yeast Anticancer Drug Screen. Data for the rad14 strain (AID 159);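 further: 0% = growth of vehicle-treated control cultures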; conditions: S. cerevisiae rad14 strain growth inhibition, hits give high values
In short: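 Screen for anticancer potential: a yeast strain altered in DNA damage repair is grown with compound, and reduced growth is quantified against vehicle controls.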

[3] = NCI Yeast Anticancer Drug Screen. Data for the sgs1 mgt1 strain (AID 161);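 further: 0% = growth of cultures given vehicle only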; conditions: S. cerevisiae sgs1 mgt1 strain, hits give high values
In short: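 Mutant yeast exposed to compound; growth scored against vehicle-only wells.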

[4] = NCI Yeast Anticancer Drug Screen. Data for the CLN2oe strain (AID 163);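 further: 0% = growth of vehicle-only control cultures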; conditions: S. cerevisiae CLN2oe strain, hits give high values
In short: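 Read-out: yeast growth inhibition, expressed relative to vehicle-only controls. The strain bears an engineered cell-cycle alteration.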

[5] = NCI Yeast Anticancer Drug Screen. Data for the cln2 rad14 strain (AID 165);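 further: 0% = growth equal to vehicle treated cultures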; conditions: S. cerevisiae cln2 rad14 strain, hits give high values
In short: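 cln2 rad14 yeast strain; compound exposure; growth inhibition read vs vehicle controls.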

[6] = NCI Yeast Anticancer Drug Screen. Data for the bub3 strain (AID 167); conditions: S. cerevisiae bub3 mutant strain, hits give high values
In short: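 Screening used yeast with an engineered genetic alteration affecting cell cycle control. Compound-exposed cultures were compared with vehicle cultures, and reduced growth was taken as inhibition.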

[7] = NCI Yeast Anticancer Drug Screen. Data for the wt2 strain (AID 169);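 further: 0% = growth of vehicle-treated yeast cultures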; conditions: S. cerevisiae wt2 strain growth inhibition, hits give high values
In short: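 Read-out: growth inhibition versus vehicle-treated control cultures after compound exposure of the yeast strain.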

[8] = NCI Yeast Anticancer Drug Screen. Data for the mlh1 strain (AID 171);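 further: 0% = growth of vehicle-treated control cultures of the same strain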; conditions: S. cerevisiae mlh1 strain growth inhibition, hits give high values
In short: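 Read-out: growth inhibition versus vehicle controls. Strain: engineered yeast with a defined DNA repair or cell cycle defect, compound-treated.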

[9] = NCI Yeast Anticancer Drug Screen. Data for the sgs1 strain (AID 173);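 further: 0% = growth of vehicle-only control cultures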; conditions: S. cerevisiae sgs1 mutant, hits give high values
In short: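 Read-out: yeast growth inhibition relative to vehicle controls, following compound exposure of a strain with a defined DNA repair/cell cycle alteration.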

[10] = NCI Yeast Anticancer Drug Screen. Data for the mlh1 rad18 strain (AID 175); conditions: S. cerevisiae mlh1 rad18 strain growth inhibition, hits give high values
In short: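 Yeast w/ defined DNA-repair lesions; compound exposure; growth vs vehicle controls → % inhibition.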

[11] = NCI Yeast Anticancer Drug Screen. Data for the rad18 strain (AID 177); conditions: S. cerevisiae rad18 mutant growth inhibition, hits give high values
In short: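 Readout: growth inhibition vs vehicle controls. Cells: genetically altered yeast strain, DNA repair defect.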

[12] = NCI Yeast Anticancer Drug Screen. Data for the rad52 strain (AID 147);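 further: 0% = growth of vehicle-treated control cultures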; conditions: S. cerevisiae rad52 mutant growth inhibition, hits give high values
In short: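 Read-out: growth inhibition versus vehicle-treated controls. Cells were a DNA repair-deficient yeast strain treated with compounds.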

[13] = NCI Yeast Anticancer Drug Screen. Data for the wt1 strain (AID 149);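 further: 0% = growth of vehicle-treated wt1 cultures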; conditions: S. cerevisiae wt1 strain (SPY 50644) growth inhibition, hits give high values
In short: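 Using yeast strain wt1, compound-induced growth inhibition was determined against vehicle-treated cultures.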

[14] = NCI Yeast Anticancer Drug Screen. Data for the rad50EPP+ strain (AID 151);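 further: 0% = growth of vehicle-treated control cultures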; conditions: S. cerevisiae rad50 mutant strain, hits give high values
In short: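 Growth inhibition read against vehicle controls in rad50EPP+ yeast, a strain altered in DNA damage repair, after compound exposure.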

[15] = NCI Yeast Anticancer Drug Screen. Data for the mgt1 strain (AID 153); conditions: S. cerevisiae mgt1 mutant growth inhibition, hits give high values
In short: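 mgt1 yeast grown with test compound; read-out is growth inhibition versus vehicle-treated cultures.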

[16] = NCI Yeast Anticancer Drug Screen. Data for the rad50 strain (AID 155);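 further: 0% = growth of vehicle-only cultures of the same strain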; conditions: S. cerevisiae rad50 strain growth inhibition, hits give high values
In short: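 Relative growth inhibition (compound vs vehicle) was measured in yeast with a defined repair-gene alteration.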

[17] = at 5.0 µM (retest, dose inferred, filed as 0.5)
[18] = at 50.0 µM (retest, dose inferred, filed as 5.0)

Measured: growth inhibition

COC(=O)/C=C(/C(=O)OC)C(Cl)(Cl)Cl
inactive: [2]; at 1.2 µM 6% | [2]; at 3.7 µM 18% | [2]; at 11.0 µM 64% | [3]; [17] 23% | [4]; at 1.2 µM -5% | [4]; at 3.7 µM -3% | [4]; at 11.0 µM 2% | [4]; at 33.0 µM 45% | [5]; [17] 9% | [5]; at 50.0 µM 67.5% | [6]; at 1.2 µM -4% | [6]; at 3.7 µM 6% | [6]; [17] -3% | [6]; at 11.0 µM 23% | [6]; at 50.0 µM -0.7% | [7]; at 1.2 µM -1% | [7]; at 3.7 µM 8% | [7]; at 11.0 µM 33% | [8]; at 1.2 µM -3% | [8]; at 3.7 µM 2% | [8]; at 11.0 µM 5% | [9]; at 1.2 µM 6% | [9]; at 3.7 µM 14% | [9]; at 11.0 µM 69% | [10]; at 50.0 µM 40.9% | [11]; at 1.2 µM 38%
active: [1]; at 100.0 µM 98% | [2]; at 33.0 µM 96% | [2]; at 100.0 µM 100% | [3]; [18] 97% | [3]; at 50.0 µM 79.9% | [4]; at 100.0 µM 99% | [5]; [18] 95% | [6]; at 33.0 µM 81% | [6]; [18] 94% | [6]; at 100.0 µM 100% | [7]; at 33.0 µM 99% | [7]; at 100.0 µM 100% | [8]; at 33.0 µM 84% | [8]; at 100.0 µM 99% | [9]; at 33.0 µM 97% | [9]; at 100.0 µM 100% | [10]; [17] 70% | [10]; [18] 97% | [11]; at 3.7 µM 87% | [11]; at 11.0 µM 95% | [11]; at 33.0 µM 98% | [11]; at 100.0 µM 99%

Cc1c2cccc(Sc3ccccc3)c2c2c3c(cccc13)[S+](c1ccccc1)C2 (centres undefined)
active: [12]; at 11.0 µM 96% | [12]; at 33.0 µM 95% | [12]; at 100.0 µM 88% | [13]; at 11.0 µM 96% | [13]; at 33.0 µM 96% | [13]; at 100.0 µM 88% | [14]; at 33.0 µM 88% | [14]; at 100.0 µM 88% | [15]; at 11.0 µM 97% | [15]; at 33.0 µM 95% | [15]; at 100.0 µM 90% | [16]; at 11.0 µM 97% | [16]; at 33.0 µM 94% | [16]; [18] 97% | [16]; at 50.0 µM 90.9% | [16]; at 100.0 µM 82% | [1]; at 11.0 µM 98% | [1]; at 33.0 µM 95% | [1]; [18] 97% | [1]; at 50.0 µM 93.5% | [1]; at 100.0 µM 91% | [3]; [18] 98% | [3]; at 50.0 µM 94.2% | [4]; at 11.0 µM 96% | [4]; at 33.0 µM 92% | [4]; at 100.0 µM 84% | [5]; [18] 96% | [5]; at 50.0 µM 93.4% | [6]; at 11.0 µM 97% | [6]; at 33.0 µM 94% | [6]; [18] 97% | [6]; at 50.0 µM 95.2% | [6]; at 100.0 µM 87% | [7]; at 11.0 µM 97% | [7]; at 33.0 µM 95% | [7]; at 100.0 µM 86% | [8]; at 11.0 µM 98% | [8]; at 33.0 µM 96% | [8]; at 100.0 µM 93% | [9]; at 11.0 µM 97% | [9]; at 33.0 µM 95% | [9]; at 100.0 µM 87% | [10]; [18] 97% | [10]; at 50.0 µM 93.3%
inactive: [12]; at 1.2 µM 13% | [12]; at 3.7 µM 41% | [13]; at 1.2 µM 8% | [13]; at 3.7 µM 19% | [14]; at 1.2 µM 4% | [14]; at 3.7 µM 12% | [14]; at 11.0 µM 39% | [15]; at 1.2 µM 5% | [15]; at 3.7 µM 4% | [16]; at 1.2 µM 25% | [16]; at 3.7 µM 69% | [16]; [17] 58% | [1]; at 1.2 µM 7% | [1]; at 3.7 µM 30% | [1]; [17] 28% | [3]; [17] 18% | [4]; at 1.2 µM -3% | [4]; at 3.7 µM -1% | [5]; [17] 7% | [6]; at 1.2 µM -5% | [6]; at 3.7 µM 27% | [6]; [17] 16% | [7]; at 1.2 µM 6% | [7]; at 3.7 µM 25% | [8]; at 1.2 µM 0% | [8]; at 3.7 µM 22% | [9]; at 1.2 µM 10% | [9]; at 3.7 µM 40% | [10]; [17] 18%

S=C1SCN(C2CCCCC2)CN1C1CCCCC1
inactive: [12]; at 1.2 µM -21% | [12]; at 3.7 µM -25% | [12]; at 11.0 µM -14% | [12]; at 33.0 µM -1% | [12]; at 100.0 µM 55% | [13]; at 1.2 µM -21% | [13]; at 3.7 µM -29% | [13]; at 11.0 µM -29% | [13]; at 33.0 µM -21% | [13]; at 100.0 µM 40% | [14]; at 1.2 µM -51% | [14]; at 3.7 µM -36% | [14]; at 11.0 µM -3% | [14]; at 33.0 µM 44% | [15]; at 1.2 µM -72% | [15]; at 3.7 µM -45% | [15]; at 11.0 µM -2% | [15]; at 33.0 µM -23% | [15]; at 100.0 µM 64% | [16]; at 1.2 µM -4% | [16]; at 3.7 µM -8% | [16]; [17] 44% | [16]; at 11.0 µM -1% | [16]; at 33.0 µM 13% | [16]; at 50.0 µM 47.5% | [16]; at 100.0 µM 67% | [1]; at 1.2 µM -65% | [1]; at 3.7 µM -78% | [1]; [17] 56% | [1]; at 11.0 µM -64% | [1]; at 33.0 µM -28% | [1]; at 50.0 µM 63.5% | [1]; at 100.0 µM 58% | [3]; [17] 0% | [4]; at 1.2 µM -21% | [4]; at 3.7 µM -19% | [4]; at 11.0 µM -16% | [4]; at 33.0 µM -1% | [4]; at 100.0 µM 19% | [5]; [17] 10% | [5]; at 50.0 µM 31.1% | [6]; at 1.2 µM -18% | [6]; at 3.7 µM -10% | [6]; [17] 20% | [6]; at 11.0 µM -23% | [6]; at 33.0 µM 22% | [7]; at 1.2 µM -37% | [7]; at 3.7 µM -35% | [7]; at 11.0 µM -39% | [7]; at 33.0 µM -22% | [7]; at 100.0 µM 39% | [8]; at 1.2 µM -44% | [8]; at 3.7 µM -43% | [8]; at 11.0 µM -31% | [8]; at 33.0 µM -5% | [9]; at 1.2 µM -36% | [9]; at 3.7 µM -22% | [9]; at 11.0 µM -17% | [9]; at 33.0 µM 24% | [10]; [17] 34% | [10]; at 50.0 µM 49.1% | [11]; at 1.2 µM -57% | [11]; at 3.7 µM -38% | [11]; at 11.0 µM -39% | [11]; at 33.0 µM -3% | [11]; at 100.0 µM 64%
active: [14]; at 100.0 µM 88% | [16]; [18] 99% | [1]; [18] 100% | [3]; [18] 94% | [3]; at 50.0 µM 72.3% | [5]; [18] 81% | [6]; [18] 94% | [6]; at 50.0 µM 82.8% | [6]; at 100.0 µM 71% | [8]; at 100.0 µM 79% | [9]; at 100.0 µM 71% | [10]; [18] 99%
